30 compounds from the supplement of paper PMC12669797 can be followed below.

Counter-ions that a name gives are not always drawn. ± gives the standard deviation of the averaged measurements.

The subject of the assay is TOV-21G. Nature of the assay: cell viability relative to DMSO control (MTS) (fraction of DMSO control); higher = more viable cells / less growth inhibition. The settings on record: 10 µM; 48 h. An outline of the steps:
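After 24 h of growth in 96-well plates at 5000 cells per well, TOV-21G and ES2 clear cell carcinoma cells were treated for 48 h with a 367-compound […] library at 10 µM final concentration. Cell viability was measured by MTS assay and expressed relative to vehicle control wells as a fraction.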
`COc1nccc(-c2c(-c3ccc(F)cc3)ncn2C2CCC(O)CC2)n1` (stereo not given) registered a cell viability of 1.06.
`Oc1c2ccccc2c2c3c(cccc13)N=N2` displayed a cell viability of 0.65 ± 0.023.
As for `CO[C@H]1C[C@@H]2CC[C@@H](C)[C@@](O)(O2)C(=O)C(=O)N2CCCC[C@H]2C(=O)O[C@H]([C@H](C)C[C@@H]2CC[C@@H](OC(=O)C(C)(CO)CO)[C@H](OC)C2)CC(=O)[C@H](C)/C=C(\C)[C@@H](O)[C@@H](OC)C(=O)[C@H](C)C[C@H](C)/C=C/C=C/C=C/1C` [temsirolimus], the figure is 0.516.
The value for `CN(C)CC(=O)Nc1ccc2[nH]c(=O)c3ccccc3c2c1` was 0.882; that for `CC[C@@]1(O)C[C@H](O[C@H]2C[C@H](N(C)C)[C@H](O[C@H]3C[C@H](O)[C@H](O[C@H]4CCC(=O)[C@H](C)O4)[C@H](C)O3)[C@H](C)O2)c2c(cc3c(c2O)C(=O)c2c(O)cccc2C3=O)[C@H]1C(=O)OC` [Aclarubicin] was 0.385.
Turning to `C[n+]1ccc(-c2c3nc(c(-c4cc[n+](C)cc4)c4ccc([nH]4)c(-c4cc[n+](C)cc4)c4ccc([nH]4)c(-c4cc[n+](C)cc4)c4nc2C=C4)C=C3)cc1`, the cell viability came out at 0.79.
As for `CC(C)(C)c1nc2c3cc[nH]c(=O)c3c3cc(F)ccc3c2[nH]1` [JAK Inhibitor I], the figure is 0.662; as for `O=CN1CCN(c2ccc(/C=C3\C(=O)Nc4ccccc43)cc2)CC1`, 1.2; as for `CC(C)[C@H](CO)Nc1nc(Nc2cccc(Cl)c2)c2ncn(C(C)C)c2n1` [Purvalanol A], 0.652.
In the case of `O=[N+]([O-])c1ccc(-c2nc(-c3ccc(F)cc3)c(-c3ccncc3)[nH]2)cc1`, the cell viability worked out at 0.976.
As for `CC/C(=C(\c1ccccc1)c1ccc(OCCN(C)C)cc1)c1ccccc1` [Tamoxifen, citrate], the figure is 0.868.
For the compound `NC(=O)c1cccc2cn(-c3ccc([C@@H]4CCCNC4)cc3)nc12` [MK-4827 (Niraparib)], the cell viability was found to be 0.783.
Take `COc1cc2ncnc(Nc3ccc(NC(=O)c4ccccc4)cc3)c2cc1OC` [Aurora kinase inhibitor II]: the cell viability came out at 0.688.
As for `N#C/C(=C\c1ccc(O)c(O)c1)C(=O)NCc1ccccc1`, the figure is 1 ± 0.013; as for `O=C(Nc1cccc(Nc2nccc(Nc3cccc(C(F)(F)F)c3)n2)c1)C1CC1` [Aurora kinase inhibitor III], 0.573; as for `O=C(O)c1ccccc1Nc1ccccc1` [N-phenylanthranilic acid], 0.995.
For the compound `Cc1cc(C=C2C(=O)C=CC2=O)cc(C)c1O`, the cell viability was 1.21.
The value for `C[C@]1(O)C[C@@H](c2nc(-c3ccc4ccc(-c5ccccc5)nc4c3)c3c(N)nccn32)C1` was 0.875; that for `NC(=O)c1ccc(I)c([N+](=O)[O-])c1` [BSI-201 (Iniparib)] was 1.29; that for `CC(C)(C)NC(=O)[C@H]1CC[C@H]2[C@@H]3CC[C@H]4NC(=O)C=C[C@]4(C)[C@H]3CC[C@]12C` [Finasteride] was 0.952.
The value for `COc1cc2/c(=N/c3ccc(Br)cc3F)nc[nH]c2cc1OCC1CCN(C)CC1` [Vandetanib] was 0.436; that for `Nc1nc(Nc2ccc(S(N)(=O)=O)cc2)nn1C(=S)Nc1c(F)cccc1F` [Cdk1/2 inhibitor III] was 0.665; that for `CCCCOc1cc(CC2CNC(=O)N2)ccc1OC` (stereo not given) was 0.999.
`CC(C)CC(NC(=O)CNC(=O)OCc1ccccc1)C(=O)NC(Cc1ccccc1)C(=O)CCl` (stereo not given) had a cell viability of 0.479.
Regarding `O=Nc1c(-c2c(O)[nH]c3cc(Br)ccc23)[nH]c2ccccc12` [GSK-3 inhibitor IX], the cell viability stood at 0.36.
The value for `CO[C@H]1C[C@@H]2CC[C@@H](C)[C@@](O)(O2)C(=O)C(=O)N2CCCC[C@H]2C(=O)O[C@H]([C@H](C)C[C@@H]2CC[C@@H](OCCO)[C@H](OC)C2)CC(=O)[C@H](C)/C=C(\C)[C@@H](O)[C@@H](OC)C(=O)[C@H](C)C[C@H](C)/C=C/C=C/C=C/1C` [everolimus] was 0.831; that for `Clc1ccccc1CNCC1CCC(CNCc2ccccc2Cl)CC1` (stereo not given) was 1.03.
The value for `CNC(=O)c1ccc(N2C(=S)N(c3ccc(C#N)c(C(F)(F)F)c3)C(=O)C2(C)C)cc1F` was 1.18; that for `CC[C@H](C)C(=O)O[C@H]1C[C@@H](C)C=C2C=C[C@H](C)[C@H](CC[C@@H]3C[C@@H](O)CC(=O)O3)[C@H]21` [Lovastatin] was 0.792; that for `CC(=O)O[C@H]1C(=O)[C@@]2(C)[C@H]([C@H](OC(=O)c3ccccc3)[C@]3(O)C[C@H](OC(=O)[C@H](O)[C@@H](NC(=O)c4ccccc4)c4ccccc4)C(C)=C1C3(C)C)[C@]1(OC(C)=O)CO[C@@H]1C[C@@H]2O` [Paclitaxel] was 1.25.
